# From ChEMBL document CHEMBL4513216, “Probing the Open Global Health Chemical Diversity Library for Multistage-Active Starting Points for Next-Generation Antimalarials” (ACS Infect Dis, 2020)
# Out of some 65,000 compounds screened, about 2,100 (3.2%) showed an effect of 50% or more. The median lay at about -52%. The sample holds strong results, similar compounds and a random draw of the others, so the mix is not that of the screen.
# Tested on: Plasmodium falciparum
# Assay: Screen against P. falciparum Asexual Blood Stage (ABS), at 5uM
# Type: functional, Dd2
# Conditions: tested at 5 uM
row,SMILES,INHIBITION [%]
1,CN(Cc1n[nH]c2c1CCCC2)c1nc2c(c(=O)[nH]1)CCNCC2,65.3
2,c1cc(CN2CCC3(CCOCC3COCC3CC3)CC2)co1 (stereo unspecified),14.4
3,Cc1nccn1-c1cccc(C2CCCN(C3CCCC3)C2)n1 (stereo unspecified),1.22
4,Cc1c[nH]c(C2COCCN2C(=O)c2n[nH]c(=O)c3ccccc23)n1 (stereo unspecified),-96.3
5,Cc1ccc(CN2CCCC3(CCN(Cc4ccoc4)CC3)C2)cc1,79.8
6,Cn1c(CN2CCOCC2)cc(=O)c(O)c1CN1CCCC1,-205
7,CN(C)c1nc(N)nc(CN2CCCC2c2cccs2)n1 (stereo unspecified),52
8,COc1ccc2c(c1)C(NCCc1ncc(C)s1)CCCO2 (stereo unspecified),-31.7
9,Cc1nc(COCc2cnc3n2CCN(C)C3C)cs1 (stereo unspecified),-63.4
10,Cc1ccc(CN2CC[C@@]3(O)CCN(S(=O)(=O)N(C)C)C[C@H]3C2)cc1C,53.6
11,COc1ccc(NC(=O)c2cnc(N3CCN(C)CC3)nc2C)cc1,-103
12,CO[C@H]1CCN(S(=O)(=O)c2cn(C)cn2)[C@H]1Cc1cccnc1,-8.09
13,CCn1nc(C)c2c1cnn2CCNS(=O)(=O)c1cccs1,-54.4
14,NC(=O)C1(CCCc2ccccn2)CCCN(Cc2ccncc2)C1 (stereo unspecified),-123
15,O=c1c(NCc2ccncc2)c(NCC(O)CN2CCOCC2)c1=O (stereo unspecified),-27
16,c1ccc(Cn2ccnc2CNC2CCCOc3ccccc32)cc1 (stereo unspecified),42.5
17,Cc1nc(CN2CC[C@H](OCC3CC3)[C@@H]2Cc2cccnc2)cs1,60.4
18,CC(C)CNC(=O)c1cccc(CN2CCc3c(ncn3C)C2)c1,-103
19,Cc1cnn(CCC(=O)N2CCN(C(=O)C(C)C)[C@@H]3CS(=O)(=O)C[C@@H]32)c1,-87.4
20,CC(=O)N1[C@H](Cn2cncn2)C[C@@H]2CN(Cc3ccncc3)CC[C@@H]21,-149
21,Cc1ccc(CNC2CCCc3c2cnn3Cc2ccccc2)s1 (stereo unspecified),16.3
22,CC(C)(C)c1n[nH]cc1CNCC1CCN(C2CC2)C1 (stereo unspecified),52.2

row,SMILES,INHIBITION [%]
1,Cc1ccc(NC2(C(=O)N3CCn4cncc4C3)CCCCC2)cc1C,64.5
2,Cn1nc(CN2CCC(c3ccncc3)CC2)c2c(Cl)cccc21,-14.6
3,CC(=O)c1cc(Br)cc(F)c1OCC(=O)NC(C)C,-96.4
4,Cc1cnn(CC2CN(Cc3cccc(OC(C)C)c3)CCO2)c1 (stereo unspecified),35.5
5,CC(C)N(CC1CCCN(Cc2ccon2)C1)C(=O)OC(C)(C)C (stereo unspecified),-5.65
6,NCC(c1ccccc1)N1CCc2sccc2C1 (stereo unspecified),57.9
7,Cc1ccc(-n2cccn2)cc1S(=O)(=O)N1C[C@H](C2CC2)[C@@H](N)C1,41.6
8,CCCNCc1cc2c(C)cc(C)cc2n2c(=O)n(C)nc12,-36.8
9,Cc1ccc(C(=O)N2CCCN(Cc3cccs3)CC2)n1C,55.6
10,Fc1cccc(-c2nnn3c2COC(CNCc2ccsc2)C3)c1 (stereo unspecified),-82.8
11,Nc1cc(N2CCOCC(Cc3ccc4[nH]ccc4c3)C2)ncn1 (stereo unspecified),-6.79
12,CNc1nccnc1C1CN(C(=O)c2c[nH]cn2)CCO1 (stereo unspecified),-87.7
13,COc1cccc(C2(C(=O)NC3CCc4nccn4C3)CCCC2)c1 (stereo unspecified),53.3
14,Cc1cc2[nH]c(CN3CCCCC3c3cccc(F)c3)cc(=O)n2n1 (stereo unspecified),-64.9
15,Cc1ccc2cccc(S(=O)(=O)N(C)CC3CCN(C)CC3)c2n1,58.6
16,Cc1cc2c(c(-c3cncc(C(=O)N4CCCC4)n3)c1)OC(CN)C2 (stereo unspecified),4.12
17,Cc1nc[nH]c1-c1nccn1CCN1CCOC1=O,-38.9
18,O=C(NCCCN1CCOCC1)c1nc(-c2ccc3cc[nH]c3c2)no1,20.5
19,C1CC(c2noc(C3CC3)n2)N(Cc2nnc(C3CC3)o2)C1 (stereo unspecified),-1.02
20,COc1ccc(CNC(C)c2cccc(Cl)c2)c(OC)c1OC (stereo unspecified),43.3
21,Nc1ccnc(-c2cc(NC3CCNCC3)nc3[nH]ccc23)c1,-29.8
22,Cc1nc(NC2CCCCC2)cc(C2CCCNC2)n1 (stereo unspecified),-0.566

row,SMILES,INHIBITION [%]
1,CN(C)CC(C)(C)Cn1cnc(-c2ccccc2)c1-c1ccncc1,1.44
2,Cc1cccc(C2(CNC(=O)C(C)NC(N)=O)CCCC2)c1 (stereo unspecified),69.9
3,CCOCCNc1nc(-c2ccncc2)nc2c1CCNCC2,-46.1
4,O=S(=O)(c1ccc(Cl)s1)N1CCCn2ncnc21,-131
5,O=c1cc(CN2CCCCC2c2cccc(F)c2)[nH]c2ncnn12 (stereo unspecified),-27.8
6,c1cncc(CN2CC[C@@H]3[C@@H]2CCN3Cc2ccc3c(c2)OCO3)c1,59.5
7,CC(NC(=O)NC1CCN(Cc2ccncc2)CC1)c1cccc(F)c1 (stereo unspecified),-98.2
8,Cn1cc(CN2C[C@H](N3CCOCC3)[C@@H]3OCCC[C@@H]32)cn1,-93.3
9,c1ncc2c(n1)CN(Cc1nc(-c3ccc4c(c3)OCO4)no1)CC2,21
10,O=C1NCc2ccccc2CC12CCCN(CCCc1ccccc1)C2 (stereo unspecified),39.2
11,Cc1cccnc1CN1CCN(C(=O)c2cnn(C(C)C)c2)CC1,-15.2
12,COCCS(=O)(=O)Nc1ccc(-n2cncn2)c(F)c1,68.3
13,CCn1ccnc1CN1CCN(CC(=O)NC2CCOCC2)CC1,-29
14,CCc1ccc(CN(Cc2ccco2)C(C)C(C)C)nc1 (stereo unspecified),-199
15,CC(C)c1nn(C)c(N(C)C)c1CNC1CCc2cc(F)ccc21 (stereo unspecified),0.843
16,CNC(=O)c1cc(NC(=O)NCC2CCS(=O)(=O)C2)ccc1OC (stereo unspecified),-116
17,O=S(=O)(C1CC1)N1CC[C@]2(C[C@@H](Oc3ncccc3F)CO2)C1,-24.1
18,CC(C)C(=O)N1CCC2(CC1)COCCN2Cc1ccc(F)cc1,-29.9
19,Cc1cc(-c2cnc(N3CCN(C)CC3)nc2-c2ccc(C)s2)on1,-24
20,CCN1CCn2c(C)cnc2C12CCN(C(=O)C(C)C)CC2,-51.6
21,O=C(NCC1(O)CCOCC1)c1ccc(F)cc1,-171
22,Cc1cnn(CC2CCCN2Cc2nccn2C)c1 (stereo unspecified),-72.8

row,SMILES,INHIBITION [%]
1,COc1cccc(-c2ccnc(C3CCNCC3)c2)c1,-73.8
2,CC1CCN(CCNC(=O)c2ccn(-c3ccccc3)n2)CC1,24
3,CCCn1ncc(CN(Cc2cccnc2)Cc2ccsc2)c1C,-129
4,c1csc(CN2CCCN(c3ccc(Cn4ccnc4)cn3)CC2)c1,-41.4
5,Cc1n[nH]cc1CNCC1(c2cccc(F)c2)CCOCC1,26.9
6,O=C(CCCOc1ccccc1F)NCCCC(=O)Nc1cn[nH]c1,-97.2
7,Cc1nccc(-c2cccc(NCC(=O)N3CCCC(C)C3)c2)n1 (stereo unspecified),-103
8,CCc1nnc(Nc2cccc(C3CCN(C)CC3)n2)s1,6.83
9,CNc1cc2c(nn1)CCN(C(=O)c1ccc3c(c1)OCO3)C2,-135
10,COCCn1c2c(ccc1=O)CC(NCc1cnn(C)c1)CC2 (stereo unspecified),-23.6
11,CC(NC(=O)NCCCn1cncn1)c1ccc(C(F)(F)F)cc1 (stereo unspecified),57.2
12,CCS(=O)(=O)N1CCC2(CC1)CN(c1ccsc1)C(=O)CO2,-0.697
13,CC(=O)c1cccc(OCC(=O)NS(=O)(=O)c2ccc(Br)s2)c1,-85.3
14,CCN1CCC(CNC(=O)C2(c3cccc(C)c3)CC2)C1 (stereo unspecified),0.0435
15,c1cnc2c(c1)cc([C@H]1CCCO1)n2CCN1CCCC1,21.4
16,CN(Cc1ccco1)C[C@H]1OC[C@@H]2CCN(Cc3nccs3)C[C@@H]21,11.4
17,CN1CCN(c2nccc(-c3cncnc3C3CCCCC3)n2)CC1,62.3
18,O=C(c1ccc[nH]1)N1C[C@@H]2CC[C@H]1CN(C1Cc3ccccc3C1)C2,-60.5
19,CC1CCCN(CCCNC(=O)c2ccc(N(C)S(C)(=O)=O)cc2Cl)C1 (stereo unspecified),-129
20,O=C(NCCn1cccc1)C(c1ccccc1)N1CCCC1 (stereo unspecified),54.4
21,NC(=O)[C@@H]1Cc2ccccc2CN1S(=O)(=O)N1CCCCC1,-124
22,CCC[C@H]1CN(S(=O)(=O)c2cc(C)ccc2F)C[C@@H]1N,52.5

row,SMILES,INHIBITION [%]
1,c1cc(CN2Cc3nccn3CC(Cn3cncn3)C2)ccn1 (stereo unspecified),-4.38
2,CC(C)N(C)CC(=O)NCc1ccccc1N1CCN(C)CC1,43.8
3,CNS(=O)(=O)c1cccc(C(C)NCc2ccc(C)o2)c1 (stereo unspecified),23.3
4,COc1ccccc1S(=O)(=O)N1CCC2(CC1)[C@H](O)C[C@@H]2O,-62.3
5,COc1ccc(CNCCn2c(C)nc3ccccc32)cc1O,-82.4
6,O=C(c1ccco1)N1CCCC(c2cc(C(F)(F)F)n3ncnc3n2)C1 (stereo unspecified),4.5
7,O=C1NCCCC12CCN(Cc1ccc(-c3ccccc3)s1)C2 (stereo unspecified),-138
8,COc1ccc(CNCC2CCN(c3ccccc3OC)C2)cc1O (stereo unspecified),24.5
9,Cc1ccc(CN2CC3(CCN(C(=O)c4cscn4)C3)C2)o1,-13.6
10,CCS(=O)(=O)Nc1ccc2oc(C)c(C(=O)OC)c2c1,-54.7
11,Cc1ccc2c(c1)C(NCc1ccccn1)CC2 (stereo unspecified),37.5
12,Cn1cc(NC(=O)c2cccc(-n3cnnn3)c2)cn1,-36
13,O=C([C@@H]1Cc2[nH]cnc2CN1C(=O)NC1CCCCC1)N1CCCC1,-56.1
14,O=C(NCCN1CCCC1)c1cc2c(s1)CCN2C(=O)c1ccccc1,-40.6
15,Cc1n[nH]c(C)c1-c1cc(-c2ccc[nH]2)nc(N)c1C#N,-185
16,COCCN1C[C@@H]2CN(C(=O)[C@H]3CCCO3)C[C@@H]2C1=O,-135
17,Cc1cc(NC(=O)c2ccc(CN3CC[C@H](O)C3)cc2)ccc1F,21.2
18,CN1CCN(c2ccccc2NC(=O)c2ccco2)CC1,32.7
